Drawing on PubChem BioAssay (NCI), this text covers growth for eight compounds.

Test systems include NCI-H23 lung; NCI-H226 lung; NCI-H322M lung; HOP-62 NSCLC; NCI-H460 lung; HOP-92 NSCLC; NCI-H522 lung; A549/ATCC NSCLC; 786-0 renal; COLO 205 colon; DU-145 prostate; K-562 leukemia; MALME-3M melanoma; MDA-MB-231 breast; RXF 393 renal; SF-268 CNS; SF-295 CNS; SF-539 CNS; UACC-257 melanoma; M14 melanoma.
Holding throughout (experiment): NCI-60 one-dose screen, 48 h (100 = growth as untreated, 0 = no growth, -100 = all killed)
What all share (details): 10 µM unless noted

About 83,000 compounds went through this panel and 20% of them were active in at least one assay; those are over-represented in the sample as a whole.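 Activity criterion: percent growth below 10, measured after cells in 96-well plates were exposed to a single compound concentration for 48 hours.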 A number with no mark means an inactive call. Calls of active or inactive are those of the source.

On to `O=C1Nc2cc(-c3ccc(NS(=O)(=O)c4ccccc4)cc3)ccc2/C1=C/c1ccc[nH]1`, for which the growth in the test on NCI-H23 lung is 29.9%; in the test on NCI-H226 lung, 65.9%; with NCI-H322M lung it was 49.6%; in the test with HOP-62 NSCLC, 106%; with NCI-H460 lung, 11.4%; with HOP-92 NSCLC it was 95.7%. The growth in the test on NCI-H522 lung was 76.4%; with A549/ATCC NSCLC, 86.6%; with 786-0 renal, 108%; with COLO 205 colon, 125%; in the test with DU-145 prostate, 31.8%; in the test on K-562 leukemia, 61%. In addition, the growth in the test on MALME-3M melanoma is 85.5%; with MDA-MB-231 breast it was 62.9%; with RXF 393 renal it was 104%; in the test on SF-268 CNS, 92.1%; with SF-295 CNS, 98.7%; in the test with SF-539 CNS it was 76.2%. Further, the figures for the growth in the test on UACC-257 melanoma and in the test with M14 melanoma were 110% and 90.1%, respectively.

On to `O=C(Nc1ccccc1)Nc1ccc2cc3ccc(NC(=O)Nc4ccccc4)cc3nc2c1`, for which the growth in the test with NCI-H23 lung is 23.7%; in the test with NCI-H226 lung, 91%; in the test on NCI-H322M lung it was 61.6%; with HOP-62 NSCLC it was 46.1%; with NCI-H460 lung, 92.6%; in the test with HOP-92 NSCLC, 87.6%. The growth is -4.64% (active) in the test with NCI-H522 lung; 101% in the test with A549/ATCC NSCLC; 25.7% with 786-0 renal; 3.12% (active) in the test with COLO 205 colon; 39.2% in the test with DU-145 prostate; 1.08% (active) in the test on K-562 leukemia. The growth in the test on MALME-3M melanoma is -9.29% (active); in the test with MDA-MB-231 breast, -51.4% (active); with RXF 393 renal it was 28.5%; in the test on SF-268 CNS it was -22.4% (active); with SF-295 CNS, 17.8%; in the test on SF-539 CNS, -56% (active). In addition, the values for the growth in the test on UACC-257 melanoma and with M14 melanoma were 104% and 47.2%, respectively.

For the compound `O=S(=O)(NCCNc1nccc(-c2c(-c3cccc(F)c3)nc3sccn23)n1)c1ccccc1`, the growth with NCI-H23 lung is 56.1%; in the test with NCI-H226 lung it was 34.5%; in the test with NCI-H322M lung it was 51.5%; in the test on HOP-62 NSCLC it was 60.2%; in the test on NCI-H460 lung, 25.9%; in the test with HOP-92 NSCLC it was 51.5%. Besides, the growth was 43.7% in the test with NCI-H522 lung; 25.2% in the test on A549/ATCC NSCLC; 47.4% in the test with 786-0 renal; 24.2% in the test with COLO 205 colon; 40% in the test with DU-145 prostate; 23.9% in the test on K-562 leukemia. The growth with MALME-3M melanoma was 68.5%; in the test on MDA-MB-231 breast, 66%; with RXF 393 renal, 64.1%; in the test with SF-268 CNS it was 43.5%; in the test with SF-295 CNS it was 47.4%; in the test with SF-539 CNS, 65.5%. For the same compound, the growth with UACC-257 melanoma was 65.3%; in the test on M14 melanoma, 41.4%.

As for `Cc1c(C(=O)NCCC(=O)NO)sc2ncnc(Nc3ccc(F)c(Cl)c3)c12`, the growth is 101% with NCI-H23 lung; 104% with NCI-H226 lung; 108% in the test on NCI-H322M lung; 105% in the test on HOP-62 NSCLC; 100% in the test on NCI-H460 lung; 118% in the test on HOP-92 NSCLC. The growth was 95.6% in the test on NCI-H522 lung; 104% in the test with A549/ATCC NSCLC; 105% with 786-0 renal; 117% in the test on COLO 205 colon; 111% in the test with DU-145 prostate; 113% in the test with K-562 leukemia. Moreover, the growth is 113% with MALME-3M melanoma; 103% in the test on MDA-MB-231 breast; 102% with RXF 393 renal; 96.5% with SF-268 CNS; 96.1% in the test on SF-295 CNS; 98% in the test on SF-539 CNS. Further, the growth is 99.7% in the test with UACC-257 melanoma and 105% in the test on M14 melanoma.

Take `COc1ccc(/C=C2\Oc3cc(OCCCN4CCCCC4)ccc3C2=O)cc1OC`: the growth in the test on NCI-H23 lung is 92.1%; with NCI-H226 lung, 90%; in the test with NCI-H322M lung, 92.1%; in the test with HOP-62 NSCLC it was 85.7%; in the test on NCI-H460 lung it was 89%; in the test with HOP-92 NSCLC it was 65.9%. Also, the growth was 99.1% in the test on NCI-H522 lung; 93.6% in the test on A549/ATCC NSCLC; 88.7% in the test on 786-0 renal; 98.3% with COLO 205 colon; 95.9% in the test on DU-145 prostate; -22.8% (active) in the test on K-562 leukemia. Besides, the growth in the test on MALME-3M melanoma is 104%; in the test with MDA-MB-231 breast, 78.6%; with RXF 393 renal it was 74.4%; in the test with SF-268 CNS it was 86.5%; with SF-295 CNS, 102%; in the test on SF-539 CNS it was 91.5%. Further, the growth is 102% in the test with UACC-257 melanoma and 98.7% in the test on M14 melanoma.

As for `Cc1cccc(NC(=O)Nc2ccc(-n3cnc4cc(-c5ccc(O)cc5)ccc43)cc2)c1`, the growth in the test with NCI-H23 lung is 27.7%; with NCI-H226 lung, 62.6%; with NCI-H322M lung, 69.8%; with HOP-62 NSCLC it was 39.3%; in the test on NCI-H460 lung, 9.07% (active); in the test with HOP-92 NSCLC, 81.1%. Further, the growth in the test with NCI-H522 lung was 6.16% (active); in the test on A549/ATCC NSCLC, 24.9%; in the test on 786-0 renal, 36.2%; with COLO 205 colon, 69.1%; in the test with DU-145 prostate, 33.9%; with K-562 leukemia, 14.2%. In addition, the growth in the test on MALME-3M melanoma was 28.4%; in the test with MDA-MB-231 breast, 47.3%; with RXF 393 renal it was 58.4%; with SF-268 CNS it was 42.3%; in the test on SF-295 CNS, 18.4%; in the test with SF-539 CNS, 29.1%. Besides, the figures for the growth with UACC-257 melanoma and with M14 melanoma were 32.3% and 21.4%, respectively.

On to `C/C(=N\NC(=O)CSc1nc2ccccc2c(=O)n1Cc1ccc(S(N)(=O)=O)cc1)c1ccc(F)cc1`, for which the growth is 105% in the test on NCI-H23 lung; 102% in the test on NCI-H226 lung; 102% with NCI-H322M lung; 98.8% in the test with HOP-62 NSCLC; 103% in the test on NCI-H460 lung; 124% with HOP-92 NSCLC. For the same compound, the growth in the test with NCI-H522 lung is 18.1%; with A549/ATCC NSCLC it was 102%; in the test with 786-0 renal, 104%; with COLO 205 colon, 115%; in the test on DU-145 prostate it was 111%; with K-562 leukemia it was 103%. Also, the growth in the test on MALME-3M melanoma is 106%; in the test with MDA-MB-231 breast, 101%; in the test on RXF 393 renal it was 109%; with SF-268 CNS, 98.8%; with SF-295 CNS, 102%; in the test on SF-539 CNS it was 104%. In addition, the growth in the test on UACC-257 melanoma and in the test with M14 melanoma was 107% each time.

Regarding `COc1ccc2nc(-c3ccc(-c4noc(-c5cc(OC)c(OC)c(OC)c5)n4)cc3)[nH]c2c1`, the growth is 63.8% in the test with NCI-H23 lung; 86% in the test on NCI-H226 lung; 101% in the test with NCI-H322M lung; 76.8% in the test on HOP-62 NSCLC; 56.3% with NCI-H460 lung; 76.2% in the test with HOP-92 NSCLC. For the same compound, the growth is 74.9% with NCI-H522 lung; 45.8% in the test on A549/ATCC NSCLC; 77.8% in the test with 786-0 renal; 78.4% in the test on COLO 205 colon; 57.4% in the test with DU-145 prostate; 14.7% with K-562 leukemia. Further, the growth with MALME-3M melanoma is -33% (active); with MDA-MB-231 breast, 41.4%; in the test with RXF 393 renal, 58.2%; with SF-268 CNS, 50.5%; in the test with SF-295 CNS, 83.3%; with SF-539 CNS, -24.4% (active). Besides, the growth was 102% in the test on UACC-257 melanoma and 63% with M14 melanoma.
